Test results from PubChem BioAssay AID504332 (National Center for Advancing Translational Sciences (NCATS), 2011).
Hit rate of the full screen: of about 350,000 compounds, about 31,000 (8.9%) were called active. Roughly 15% stayed inconclusive and do not appear here. Many of the other results were omitted from the sample, so actives are more common in it than they were. A number with no mark means an inactive call. The call rests on the fitted dose curve; in most records, active means well fitted inhibition curve with a large enough effect; inconclusive means small, poorly fitted or top-dose-only effect; inactive means no such curve, though single readings can be large or run the other way.

Molecular target: Histone-lysine N-methyltransferase EHMT2 (Homo sapiens) (UniProt Q96KQ7)
Experiment: qHTS Assay for Inhibitors of Histone Lysine Methyltransferase G9a; further: nearly all actives have a fitted effect of over 75% in size
Settings: G9a H3K9 monomethylation, AlphaScreen, 2 h; series mostly up to 59 µM; activity, negative = inhibition: at the top concentration
Outline: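 Step 1: enzyme (final 20 nM) with compound, 15 min RT. Step 2: substrate peptide 500 nM and SAM 20 uM, 2 h RT. Step 3: anti-H3K9me1 antibody and AlphaScreen beads, 10 min, then plate read.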
On the % scale 0 is the no-effect control and ±100 the full control effect; potency means the concentration at half of the fitted maximal effect.

Sequence of Histone-lysine N-methyltransferase EHMT2 (Homo sapiens) (Q96KQ7 913-1193 limits assumed): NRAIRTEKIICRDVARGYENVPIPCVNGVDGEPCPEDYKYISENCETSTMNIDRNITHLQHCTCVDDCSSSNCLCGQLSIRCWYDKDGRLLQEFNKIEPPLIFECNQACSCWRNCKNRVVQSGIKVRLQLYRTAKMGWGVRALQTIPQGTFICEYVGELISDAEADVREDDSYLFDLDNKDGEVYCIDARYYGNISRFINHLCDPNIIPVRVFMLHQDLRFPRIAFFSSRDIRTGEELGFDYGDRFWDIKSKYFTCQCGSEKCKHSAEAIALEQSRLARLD

| Compound | activity, negative = inhibition | Potency |
| --- | --- | --- |
| CCOC(=O)c1sc(NC(=O)/C=C/c2ccc(C(C)C)cc2)c(C(=O)OCC)c1C | 3.39% |  |
| COc1ccc(C(=O)Oc2ccc(-c3nnco3)cc2)cc1S(=O)(=O)N1CCOCC1 |  | 50.1 µM (active) |
| O=[N+]([O-])c1cc([N+](=O)[O-])c2cccnc2c1O |  | 31.6 µM (active) |
| CCCCC(=O)OC1=CN(Cc2ccccc2)S(=O)(=O)c2ccccc21 | 111% |  |
| O=C(c1ccc(CN2CCOCC2)cc1)N1CCN(c2ccccc2F)CC1 | 15.9% |  |
| O=C(CNC(=O)COc1ccccc1)NCCc1ccccn1 | 13.5% |  |
| COc1ccc(NC(=O)CN(C)C(=O)Cc2coc3cc(C)c(C)cc23)cc1 |  | 50.1 µM (active) |
| COC(=O)CN1C(=O)CSc2ccc(S(=O)(=O)Nc3cc(C)ccc3C)cc21 | -6.35% |  |
| O=C(Oc1ccc(C(=S)N2CCOCC2)cc1)c1ccc(F)cc1 |  | 35.5 µM (active) |
| Cc1ccccc1CNC(=O)c1ccc(NC(=O)N2CCCCc3ccccc32)cc1 | 15.8% |  |
| COc1cccc(NC(=S)NCCCN2CCOCC2)c1 | 4.95% |  |
| Cc1cccn2c(=O)c(C=O)c(Nc3ccc(S(N)(=O)=O)cc3)nc12 | -13.3% [at 102 µM] |  |
| COc1ccccc1Nc1nnc(SC(C)C(=O)NC2CC2)s1 (stereo unspecified) | -13.1% [at 12.7 µM] |  |
| C[C@H](C(=O)CC(=O)OC(C)(C)C)[C@H](O)c1ccc(C(F)(F)F)cc1 |  | 79.4 µM (active) |
| Cc1cccc(-n2ncc(C(=O)N3CCc4ccccc4C3)c2C2CCN(C(=O)OC(C)(C)C)CC2)c1 | -1.5% |  |
| c1ccc2cc(OCCN3CCCC3)ccc2c1 |  | 12.6 µM (active) |
| CC(C)(C)OC(=O)N1CCC(c2c(C(=O)N3CCc4ccccc4C3)cnn2-c2ccc(F)cc2)CC1 | -8.88% |  |
| Cc1ccc(C(=O)Nc2ncccc2C)cc1S(=O)(=O)N1CCOCC1 | 22.2% [at 12.7 µM] |  |
| Cc1c(C(=O)Nc2ccccn2)oc2ccc(Br)cc12 | 2.88% [at 102 µM] |  |
| Cc1ccc(Cl)cc1N1CCN(C(=O)c2cnc3c(-c4ccc(F)cc4)c(C)nn3c2C)CC1 | 7.75% |  |
| CCOc1ccc(CCNC(=O)CN2C(=O)NC3(CCc4ccccc43)C2=O)cc1OCC (stereo unspecified) | -29.7% [at 102 µM] |  |

| Compound | activity, negative = inhibition | Potency |
| --- | --- | --- |
| COc1ccc(-c2cn[nH]c2-c2ccc(OC)cc2)cc1 | -3.6% [at 102 µM] |  |
| O=C(c1cc(C(=O)N2CCN(c3ccc(F)cc3)CC2)cc([N+](=O)[O-])c1)N1CCN(c2ccc(F)cc2)CC1 | 1.74% [at 0.501 µM] |  |
| O=C(CSc1ccccc1)Nc1cccc(S(=O)(=O)N2CCOCC2)c1 | 7.75% [at 12.7 µM] |  |
| Cc1ccc(CNC(=O)CCNS(=O)(=O)c2ccc3c(c2)oc(=O)n3C)cc1 | -10.2% |  |
| C=CCn1c(SCC(=O)NCCCO)nc2sc3c(c2c1=O)CCC3 | 29.7% [at 102 µM] |  |
| COCCNc1cc(-c2ccccc2)nc2cc(-c3cccc(F)c3)nn12 | 120% [at 102 µM] |  |
| CC(C)NC(=O)C1CCC(Cn2c(=O)c3sccc3n(Cc3ccc(F)cc3)c2=O)CC1 (stereo unspecified) | 9.1% |  |
| CCOc1ncccc1C(=O)Nc1ccc(S(=O)(=O)Nc2nc(C)cc(C)n2)cc1 | 108% [at 12.7 µM] |  |
| COCCn1c(CCC(=O)Nc2cc(C)ccc2C)nc2cccnc21 | 22.5% |  |
| O=C(NCc1cccc(Cl)c1)C1=CC=CN2CCS(=O)(=O)N=C12 | -59.1% [at 12.7 µM] |  |
| CCOc1ccc(C(=O)Nc2ccc3nc4c(c(Nc5ccccc5OC)c3c2)CCCC4)cc1 | -44% |  |
| O=C(Nc1cccnc1)c1cccc(S(=O)(=O)N2CCCC2)c1 | 35.8% [at 102 µM] |  |
| Cc1c(C(=O)Nc2cccc(Cl)c2)oc2ccc(S(=O)(=O)N3CCOCC3)cc12 | 9.55% |  |
| CCCCSc1nnc(-c2ccc(NC(=O)CC)cc2)n1C |  | 50.1 µM (active) |
| Cc1ccc(C(=O)C(C)OC(=O)Cc2n[nH]c(=O)c3ccccc23)cc1C (stereo unspecified) | 13.1% [at 2.33 µM] |  |
| Cc1ccc(C(=O)CNc2ccc(F)cc2)cc1 | 0.291% |  |
| Cc1ccc(C)c(N2CCN(C(=O)Cc3c(C(=O)O)c(C)cn3C)CC2)c1 | 7.18% |  |
| COc1ccc(Cl)cc1S(=O)(=O)N1CCC(c2ccncc2)CC1 | 6.73% |  |
| COc1ccc2c(C)c(CCC(=O)NCc3ccc(OC)c(OC)c3)c(=O)oc2c1 | 18.4% |  |
| COC(=O)c1cc(NC2c3ccccc3C(=O)N2c2ccc(Cl)cn2)cc(C(=O)OC)c1 (stereo unspecified) | -10.9% |  |
| CCOC(=O)c1c(NC(=O)CSc2cn(CCNC(=O)c3cccc(C(F)(F)F)c3)c3ccccc23)sc2c1CCC2 | -9.5% |  |

| Compound | activity, negative = inhibition | Potency |
| --- | --- | --- |
| CC1=CC(C)(C)Nc2ccc(OC(=O)C(Cc3ccccc3)N3C(=O)C4CCCCC4C3=O)cc21 (stereo unspecified) |  | 50.1 µM (active) |
| COc1cccc(C2/C(=C(/O)c3ccncc3)C(=O)C(=O)N2CCCN(C)C)c1 (stereo unspecified) | -30.1% [at 102 µM] |  |
| CCOc1cc2[nH]c(=O)n(Cc3ccc(C(=O)NCCN(CC)CC)cc3)c(=O)c2cc1OCC | -1.55% |  |
| O=C1CCCN1C(=O)COc1ccc([N+](=O)[O-])cc1 | 4.7% |  |
| CC1=C(c2ccc(F)cc2)S(=O)(=O)N=C1N1CCC(C(=O)NCCc2ccccc2C)CC1 | 0.174% |  |
| CC(C)c1cc(C(=O)O)n[nH]1 |  | 44.7 µM (active) |
| CC1CN(CCOc2ccccc2[N+](=O)[O-])CC(C)O1 (stereo unspecified) |  | 10 µM (active) |
| O=C(Nc1ccc2nc(SCCOc3ccccc3Cl)sc2c1)c1ccco1 | -31.5% |  |
| Cc1ccccc1NC(=O)c1cc2c([nH]c1=O)CC(C)(C)CC2=O | 10.3% |  |
| CCOC(=O)C1(CCOc2ccccc2)CCN(Cc2ccc(C#CCCO)cc2)CC1 | -13.7% [at 102 µM] |  |
| CCN1C(=O)c2ccccc2S(=O)c2ccc(C(=O)NCc3ccc(F)cc3)cc21 (stereo unspecified) | 5.23% |  |
| O=C(Nc1cccc([N+](=O)[O-])c1)Nc1ccc(Cl)cn1 | 0.0678% [at 102 µM] |  |
| C=CCn1c(-c2ccccc2OCC)n[nH]c1=S |  | 7.08 µM (active) |
| CCOc1ccc(CCNC(=O)CN(c2ccc(C)cc2)S(=O)(=O)N(C)C)cc1OCC | 5.66% |  |
| O=C(Nc1ccc(F)cc1F)N1CCCN(CCOc2ccccc2)CC1 | -4.35% [at 102 µM] |  |
| O=C(c1cccc(F)c1)N1CCC2(CC1)CCN(c1ccccc1)CC2 | -4.3% [at 12.7 µM] |  |
| CN(C(=O)COC(=O)CCCc1c[nH]c2ccccc12)c1c(N)n(Cc2ccccc2)c(=O)[nH]c1=O | 16.6% |  |
| COc1ccc2ccn(C)c2c1 | -0.398% [at 0.501 µM] |  |
| Cc1ccccc1NC(=O)NCC1CCN(Cc2cccc(Cl)c2)CC1 | 2.62% [at 2.33 µM] |  |
